This is an account of results in PubChem BioAssay.

The subject of assay [1] is TRPC4 beta (transient receptor potential cation channel C4), mouse. The assay can be described thus: TRPC4 cation channel opening, retest – cell-based, Fluo4 calcium, HEK293 TRPC4beta/mu-opioid, duplicates, 10 µM, confirmation (AID 2426;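 active = fluorescence ratio normalized to control raised more than 50% in primary screen plus both repeat runs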;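 as to activation: percent rise of integrated ratio over buffer wells lacking compound which define 0%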). The note with it: Fluo4 calcium fluorescence, at 10 µM; hits give high values.
The subject of assay [2] is transient receptor potential cation channel C4 beta (TRPC4), mouse. The assay can be described thus: TRPC4 cation channel opening, second retest – cell-based, second round, Fluo4, HEK293 TRPC4beta/mu-opioid, 1 µM, confirmation (AID 2461;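 active = primary screen active and over 50% activation in each of two duplicate runs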;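 as to activation: 0% = wells without test compound as baseline of integrated fluorescence ratio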). To be noted: Fluo4 calcium fluorescence, at 1 µM; hits give high values.
Assay [3] has as its system TRPC4 (transient receptor potential cation channel C4 beta), mouse. The assay can be described thus: potentiation of DAMGO EC20 TRPC4 response – cell-based, second round, Fluo-4, HEK293 TRPC4beta/mu-opioid, 1 µM, confirmation (AID 2554;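 active = primary screen hit whose fluorescence ratio, in both repeats, exceeds the weak agonist control mean by 3 SD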). The note with it: DAMGO EC20, Fluo-4 calcium flux, at 1 µM; hits give high values.
In assay [4] the test system is TRPC4 beta (transient receptor potential cation channel C4), mouse. The assay can be described thus: potentiation of DAMGO EC20 TRPC4 response – cell-based, Fluo-4, HEK293 TRPC4beta/mu-opioid, confirmation (AID 2555;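 active = primary screen hit whose calcium fluorescence ratio, in both repeats, exceeds the weak agonist control mean by 3 SD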). To be noted: DAMGO EC20, Fluo-4 calcium flux, at 10 µM; hits give high values.
Assay [5] addresses Short transient receptor potential channel 4 (Mus musculus) (UniProt Q9QUQ5). The assay can be described thus: blockers of DAMGO-evoked TRPC4 calcium flux – cell-based, Fluo4, HEK293 TRPC4beta/mu-opioid, confirmation (AID 2636;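 active = calcium signal cut by more than 3 SD below the full-agonist control yet still positive, in both repeats and the earlier primary screen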). To be noted: at 10 µM; hits give high values.
Assay [6] shares this target. The assay can be described thus: blockers of DAMGO-evoked TRPC4 calcium flux – cell-based, second round, Fluo4, HEK293 TRPC4beta/mu-opioid, 1 µM, confirmation (AID 2637;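 active = calcium signal ratio cut to more than 3 SD under the fully stimulated control mean yet still positive, in both repeats and the primary screen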;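 as to inhibition: percent of integrated ratio relative to wells lacking test compound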). To be noted: at 1 µM; hits give high values.
Assay [7] shares this target. The assay can be described thus: potentiation of DAMGO-evoked TRPC4 calcium signal – cell-based, HEK293 TRPC4/mu-opioid, Fluo-4 calcium, EC20 DAMGO, dose response (AID 434941;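 active = earlier screen potentiator hit that boosts the TRPC4 ion channel at some dose, with a dose response; inactive = no potentiation, no dose response, or not a prior hit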;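 also: calcium entry triggered by an EC20 dose of DAMGO at the co-expressed mu-opioid receptor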). The note with it: HEK293 TRPC4/mu-opioid cells, Fluo-4 calcium fluorescence; series mostly up to 20 µM.
For assay [8] the target is unchanged. The assay can be described thus: block of DAMGO-driven TRPC4 calcium entry – cell-based, HEK293 TRPC4/mu-opioid, Fluo-4 calcium, dose response (AID 434942;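 active = primary screen inhibitor hit that blocks the TRPC4 channel at some tested dose, yielding a dose curve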). The note with it: HEK293 TRPC4/mu-opioid cells, DAMGO-evoked Fluo-4 calcium ratio; series mostly up to 20 µM.
The target in assay [9] is Short transient receptor potential channel 6 (Mus musculus) (UniProt Q61143). The assay can be described thus: TRPC6 blockade by TRPC4 inhibitor hits – cell-based, HEK293, membrane potential dye, duplicate, selectivity assay for TRPC4 inhibitor project, confirmation (AID 434948;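 active = active in primary screen and both duplicates, each dropping signal beyond three positive-control SD with fluorescence still positive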). To be noted: HEK293 TRPC6, membrane potential dye fluorescence, at 10 µM, stimulated with maximal-effect acetylcholine; hits give high values.
Chain of Short transient receptor potential channel 6 (Mus musculus) (Q61143 whole entry, looked up): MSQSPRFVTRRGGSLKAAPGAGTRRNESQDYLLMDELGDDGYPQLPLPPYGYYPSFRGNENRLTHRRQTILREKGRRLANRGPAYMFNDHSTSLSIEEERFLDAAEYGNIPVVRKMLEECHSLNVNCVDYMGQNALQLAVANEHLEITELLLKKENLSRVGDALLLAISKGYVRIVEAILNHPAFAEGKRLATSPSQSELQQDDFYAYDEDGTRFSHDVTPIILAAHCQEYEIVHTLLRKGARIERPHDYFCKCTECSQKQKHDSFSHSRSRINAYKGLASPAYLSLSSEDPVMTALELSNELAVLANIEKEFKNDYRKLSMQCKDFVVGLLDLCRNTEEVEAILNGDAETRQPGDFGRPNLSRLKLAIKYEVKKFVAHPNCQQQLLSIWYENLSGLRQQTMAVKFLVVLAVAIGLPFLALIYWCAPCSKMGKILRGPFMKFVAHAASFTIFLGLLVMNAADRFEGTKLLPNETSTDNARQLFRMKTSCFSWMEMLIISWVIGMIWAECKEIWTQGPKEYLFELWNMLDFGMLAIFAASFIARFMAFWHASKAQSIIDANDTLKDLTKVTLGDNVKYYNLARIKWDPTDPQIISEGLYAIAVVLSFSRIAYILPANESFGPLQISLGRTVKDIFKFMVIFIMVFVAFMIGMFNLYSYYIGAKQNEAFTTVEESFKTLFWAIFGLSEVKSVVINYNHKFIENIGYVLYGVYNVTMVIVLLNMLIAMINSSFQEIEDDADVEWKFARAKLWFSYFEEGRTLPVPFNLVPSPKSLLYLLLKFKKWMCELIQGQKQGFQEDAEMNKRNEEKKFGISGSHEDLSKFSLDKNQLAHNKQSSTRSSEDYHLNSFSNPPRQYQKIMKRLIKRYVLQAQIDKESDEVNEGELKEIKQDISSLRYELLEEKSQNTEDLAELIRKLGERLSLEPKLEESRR

Assay [10] has the same target. The assay can be described thus: TRPC6 opening by TRPC4 activator hits – cell-based, HEK293, membrane potential dye, duplicate, selectivity assay for TRPC4 activator project, confirmation (AID 434950;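 active = membrane potential signal rise above negative control mean plus 3 SD in both duplicates, also active in the earlier TRPC4 screen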;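 as to activation: 0% = buffer only wells and 100% = acetylcholine maximal-effect wells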). The note with it: HEK293 TRPC6, membrane potential fluorescence, at 10 µM; activation: hits give high values; outcome: activation.
For assay [11] the target is unchanged. The assay can be described thus: positive modulators of mouse TRPC6 channel – HEK293 cells, membrane potential dye, duplicate, selectivity assay for TRPC4 potentiator project, confirmation (AID 434952). The note with it: HEK293 TRPC6, membrane potential dye fluorescence, at 10 µM, maximal acetylcholine added after compound; hits give high values.
Assay [12] deals with Short transient receptor potential channel 4 (Mus musculus) (UniProt Q9QUQ5). The assay can be described thus: calcium flux activators in TRPC4/5HT1a cells, counter-screen for TRPC4 activator project, cell-based, second counter screen, HEK293 TRPC4/5HT1a, Fluo-4 (AID 434977;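 active = calcium signal rise above buffer-control mean plus 5 SD in both duplicates, and also a hit in the primary screen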;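 as to activation: plate controls were assay buffer for no effect and maximal serotonin response for full effect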). The note with it: Fluo-4 calcium flux, at 10 µM; hits give high values. For orientation: Calcium flux is commonly read through the fluorescence of an indicator in the cells.
Chain of Short transient receptor potential channel 4 (Mus musculus) (Q9QUQ5 whole entry, looked up): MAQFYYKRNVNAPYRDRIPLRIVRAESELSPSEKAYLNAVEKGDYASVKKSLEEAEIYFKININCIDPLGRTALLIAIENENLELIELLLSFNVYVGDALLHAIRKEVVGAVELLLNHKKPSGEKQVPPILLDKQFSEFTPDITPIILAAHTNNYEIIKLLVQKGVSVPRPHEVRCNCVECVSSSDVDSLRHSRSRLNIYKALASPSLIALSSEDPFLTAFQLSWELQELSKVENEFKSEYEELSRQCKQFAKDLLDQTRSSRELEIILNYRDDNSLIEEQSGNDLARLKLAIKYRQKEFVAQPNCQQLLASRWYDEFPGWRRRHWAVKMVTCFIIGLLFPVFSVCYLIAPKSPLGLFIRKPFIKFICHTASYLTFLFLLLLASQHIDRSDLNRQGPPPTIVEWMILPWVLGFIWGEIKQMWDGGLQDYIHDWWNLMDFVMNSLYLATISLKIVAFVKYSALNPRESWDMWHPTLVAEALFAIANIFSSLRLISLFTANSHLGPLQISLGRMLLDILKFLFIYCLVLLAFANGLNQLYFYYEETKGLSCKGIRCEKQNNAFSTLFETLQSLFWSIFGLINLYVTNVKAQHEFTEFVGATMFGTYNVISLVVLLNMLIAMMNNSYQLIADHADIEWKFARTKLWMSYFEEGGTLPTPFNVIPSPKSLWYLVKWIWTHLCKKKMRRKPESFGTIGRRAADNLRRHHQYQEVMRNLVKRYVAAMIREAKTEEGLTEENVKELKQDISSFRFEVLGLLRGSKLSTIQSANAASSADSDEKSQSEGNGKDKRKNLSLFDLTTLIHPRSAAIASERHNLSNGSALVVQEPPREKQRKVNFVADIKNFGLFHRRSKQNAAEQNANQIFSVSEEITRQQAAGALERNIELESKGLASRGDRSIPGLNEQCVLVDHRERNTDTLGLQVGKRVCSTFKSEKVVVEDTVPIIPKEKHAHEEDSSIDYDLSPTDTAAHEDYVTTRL

Assay [13] in a line: serotonin-gated TRPC4 signal block – cell-based, second counter screen, HEK293 TRPC4/5HT1a, Fluo-4, counter-screen for TRPC4 inhibitor project, confirmation (AID 434978;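 active = primary screen active whose calcium signal fell more than 3 SD beyond the full-serotonin control mean in both duplicate plates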;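 as to outcome: serotonin given first at submaximal then at maximal dose after compound preincubation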). To be noted: Fluo-4 calcium flux, at 10 µM, serotonin added to trigger calcium flux; hits give high values. For orientation: A counterscreen serves to expose hits that act by an unwanted route or on another target.

For assay [14], the system named is TRPC4 (mouse), co-expressed with 5HT1a in HEK293. The assay can be described thus: enhancement of serotonin-evoked TRPC4 response – cell-based, second counter screen, HEK293 TRPC4/5HT1a, Fluo-4, counter-screen for TRPC4 potentiator project, confirmation (AID 434979;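 active = signal rise over 3 SD above mean of control wells given weak agonist, in both repeats and first screen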). To be noted: Fluo-4 calcium flux, at 10 µM, serotonin added at its EC20 dose; hits give high values.

Assay [15] is described as follows: nonspecific calcium rise without TRPC4 – cell-based, HEK293 mu-opioid receptor line, counter-screen for TRPC4 activator project, confirmation (AID 449723;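 active = hit in primary screen, with calcium signal over 5 SD above buffer well mean in both duplicates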;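 also: counter screen cells carry the mu-opioid receptor alone and lack TRPC4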). The note with it: HEK293 mu-opioid cells, Fluo-4 calcium fluorescence, at 10 µM; hits give high values.
A short description of assay [16]: nonspecific potentiation of DAMGO calcium response – cell-based, HEK293 mu-opioid receptor line, counter-screen for TRPC4 allosteric potentiator project, confirmation (AID 449724;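 active = calcium signal rise more than 3 SD above the low-dose agonist control mean, in both duplicate plates and the primary screen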;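 also: HEK293 cells carrying mu-opioid receptor only with no TRPC4 channel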). To be noted: HEK293 mu-opioid receptor cells, Fluo-4 calcium flux, at 10 µM, compound added before EC20 DAMGO stimulus; hits give high values.

For some assays here: Potency and affinity values are given separately. Activity calls are given as the source filed them.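 The calls were made as follows, unless noted: active = compound raising the membrane signal above positive-control mean plus 3 SD in both repeats, and a primary screen hit; inactive = the rest.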

On to `Cc1ccc(OCC(=O)NNC(=S)NC(=O)C(C)(C)C)c(Br)c1`, for which the activation in assay [1] was 120% (active); in assay [10] it was 24% (active); in assay [12], 90.9% (active); in assay [15] it was 19.6% (active). In addition, the outcome in assay [2], in assay [3], in [4], in assay [5], in assay [6] and in [7] was inactive. The result in assay [8], in assay [9], in assay [11], in assay [13], in [14] and in [16] was inactive.

`CCCCC(=O)NNC(=S)NC(=O)C(c1ccccc1)c1ccccc1`: the activation in [1] was 122% (active); in [10], 42% (active); in [12] it was 96.7% (active); in [15] it was 31.6% (active). For the same molecule, the result in assay [2], in assay [3], in assay [4], in assay [5], in assay [6] and in assay [7] was inactive. The outcome in [8], in assay [9], in assay [11], in assay [13], in assay [14] and in assay [16] was inactive.

On to `Cc1cccc(C(=O)NC(=S)NNC(=O)c2cccs2)c1`, for which the activation in assay [1] was 226% (active); in assay [10] it was 34.5% (active); in [12], 125% (active); in [15], 67.1% (active). Further, the outcome in assay [2], in assay [3], in assay [4], in [5], in assay [6] and in [7] was inactive. For the same molecule, the outcome in assay [8], in assay [9], in [11], in assay [13], in [14] and in assay [16] was inactive.

Regarding `CCN1/C(=C\c2ccc3ccccc3[n+]2CC)Sc2cc(C)ccc21`, the activation was 544% (active) in assay [1]; 147% (active) in assay [2]; 600% (active) in assay [12]; 672% (active) in [15]; 27400% (active) in [16]. The result in [3], in assay [5], in assay [6], in assay [7], in assay [8] and in assay [9] was inactive. In addition, the outcome in assay [10], in assay [11] and in [13] was inactive. For the same molecule, the potentiation in assay [4] is 18% (active); in assay [14], 110% (active).

As for `CN(C)C(CNC(=O)Cc1cccc(C(F)(F)F)c1)c1ccccc1` (stereo not given), the activation in assay [1] was 129% (active); in [2], 142% (active); in [10] it was 31% (active). In addition, the result in [3], in assay [4], in assay [5], in assay [6], in assay [7] and in assay [9] was inactive. Besides, the result in assay [11], in [12], in [13], in [14], in [15] and in assay [16] was inactive.

With `CN1C2C=C(N(CCc3c[nH]c4ccccc34)C(=O)c3ccc(Cl)cc3)CC1CC2` (stereo not given), the activation in assay [1] is 130% (active). Also, the outcome in assay [2], in assay [3], in assay [4], in assay [5], in [7] and in [9] was inactive. Besides, the outcome in [10], in assay [11], in assay [12], in assay [13], in assay [14] and in assay [15] was inactive. Besides, the outcome in [16] was inactive. Further, in assay [6], the inhibition was 80% (active).

As to `COc1ccc(C(=O)NNC(=S)NC(=O)c2ccccc2)cc1`, the activation was 130% (active) in assay [1], 32% (active) in [10], 87.5% (active) in [12] and 32.5% (active) in assay [15]. Further, the result in assay [2], in assay [3], in assay [4], in assay [5], in assay [6] and in assay [7] was inactive. Moreover, the result in assay [8], in [9], in assay [11], in assay [13], in assay [14] and in [16] was inactive.

With `COc1cccc(-c2nn(-c3ccccc3)cc2CN(C)C(C)c2ccncn2)c1` (stereo not given), the outcome in [1], in assay [2], in assay [3], in [4], in assay [6] and in assay [7] was inactive. For the same molecule, the outcome in [9], in [11], in assay [12], in assay [13], in assay [14] and in [15] was inactive. Further, the outcome in assay [16] was inactive. In addition, the inhibition in assay [5] was 93% (active). Moreover, the activation in assay [10] was 41% (active).

`CN(C)C(CNC(=O)c1cc2ccccc2oc1=O)c1ccccc1` (stereo not given): in assay [1], the activation was 65% (active). For the same molecule, the result in assay [2], in assay [3], in assay [4], in assay [5], in assay [7] and in assay [9] was inactive. In addition, the outcome in assay [10], in assay [11], in [12], in assay [13], in assay [14] and in assay [15] was inactive. Besides, the result in assay [16] was inactive. Also, in assay [6], the inhibition is 76% (active).

Consider `O=c1c2ccccc2[nH]c(=S)n1Cc1cccnc1`, for which the outcome in assay [1], in [2], in [3], in assay [4], in [6] and in [7] was inactive. For the same molecule, the call in assay [9], in assay [10], in assay [11], in assay [12], in assay [13] and in [14] was inactive. For the same molecule, the result in assay [15] and in [16] was inactive. In addition, the inhibition in assay [5] is 94% (active).

As for `Cc1ccc2c(nc3s/c(=C\c4ccc(-c5ccccc5C(=O)O)o4)c(=O)n32)c1C`, the activation is 232% (active) in assay [1], 805% (active) in [10], 182% (active) in [12] and 203% (active) in [15]. In addition, the outcome in assay [2], in assay [3], in assay [4], in assay [5], in assay [6] and in assay [7] was inactive. Besides, the outcome in assay [9], in assay [11], in assay [14] and in assay [16] was inactive. In addition, the inhibition in [13] is 28.9% (active).

Consider `Cc1ccc(S(=O)(=O)Nc2cccc(C(=O)NCC(c3ccccc3)N(C)C)c2)cc1F` (stereo not given), for which the values for the activation in assay [1] and in assay [10] were 84% (active) and 37.5% (active), respectively. In addition, the result in [2], in [3], in assay [4], in assay [5], in assay [7] and in assay [9] was inactive. Also, the outcome in [11], in [12], in assay [13], in assay [14], in assay [15] and in [16] was inactive. In addition, in assay [6], the inhibition is 78% (active).

On to `CCn1c(SCC(=O)c2cc(C)n(CC3CCCO3)c2C)nc2ccccc21` (stereo not given), for which the result in [1], in [2], in assay [3], in assay [4], in assay [6] and in [7] was inactive. The call in assay [9], in [11], in [12], in [13], in assay [14] and in assay [15] was inactive. Also, the result in assay [16] was inactive. Further, the inhibition in [5] was 69% (active). In assay [10], the activation is 65% (active).

As for `Cc1ccc(S(=O)(=O)NCCC(=O)NCC(c2ccco2)N2CCCCC2)cc1C` (stereo not given), the figures for the activation in assay [1] and in [10] were 82% (active) and 37% (active), respectively. For the same molecule, the result in assay [2], in assay [3], in assay [4], in assay [5], in assay [7] and in [9] was inactive. The result in [11], in assay [12], in [13], in assay [14], in assay [15] and in assay [16] was inactive. Besides, the inhibition in assay [6] was 80% (active).

Turning to `CCOC(=O)C1(CC2CC2)CCN(Cc2cn[nH]c2-c2ccccc2)CC1`, the outcome in assay [1], in assay [2], in assay [3], in assay [4], in [7] and in assay [9] was inactive. For the same molecule, the outcome in assay [11], in [12], in assay [14], in assay [15] and in assay [16] was inactive. Besides, the inhibition in assay [5] is 97% (active); in [6] it was 47% (active); in assay [13] it was 35.9% (active). Besides, in [10], the activation was 91% (active).

Usually inhibition stands for the drop in the measured response relative to a control, in per cent.
